BoNT A protease = BoNT/A light chain protease inhibitors, primary screen, biochemical, flow cytometry, MLPCN library | Botulinum neurotoxin type A light chain protease (Clostridium botulinum A str. ATCC 3502) | multiplex microsphere protease substrate cleavage | inhibition, % at 10 µM | actives 0.17% (n = 360,000) | AID 588499, 2011; note: plate controls were buffer without enzyme for full effect and enzyme alone for no effect
BoNT F protease = BoNT/F light chain protease inhibitors, primary screen, biochemical, flow cytometry, MLPCN library; Multiplex microsphere protease cleavage assay; actives 0.22% (n = 360,000); Botulinum neurotoxin type F light chain protease (Clostridium botulinum); inhibition, % at 10 µM; in the data active = inhibition above about 35%, passing the limit was not always enough; inconclusive = no clear call, values can overlap the other calls; note: plate controls were buffer without enzyme for full effect and enzyme alone for no effect
Bead autofluor = compound fluorescence in toxin protease inhibitor counterscreen | actives 3.1% (n = 360,000) | AID 624483 | compound autofluorescence counterscreen, microsphere flow cytometry; stronger effect = higher value | fluorescence intensity (test concentration not listed); in the data active = fluorescence intensity above about 16000; inconclusive = no clear call, values can overlap the other calls
Anthrax LF inh2 = Bacillus anthracis LF protease inhibitors, primary screen, biochemical, multiplex microsphere, MLPCN library | AID 588501, 2011 | multiplex microsphere protease cleavage assay | inhibition, % at 10 µM | actives 0.12% (n = 360,000) | Lethal factor (Bacillus anthracis), P15917; note: plate controls were buffer without enzyme for full effect and enzyme alone for no effect
Target sequence (P15917 whole entry, looked up): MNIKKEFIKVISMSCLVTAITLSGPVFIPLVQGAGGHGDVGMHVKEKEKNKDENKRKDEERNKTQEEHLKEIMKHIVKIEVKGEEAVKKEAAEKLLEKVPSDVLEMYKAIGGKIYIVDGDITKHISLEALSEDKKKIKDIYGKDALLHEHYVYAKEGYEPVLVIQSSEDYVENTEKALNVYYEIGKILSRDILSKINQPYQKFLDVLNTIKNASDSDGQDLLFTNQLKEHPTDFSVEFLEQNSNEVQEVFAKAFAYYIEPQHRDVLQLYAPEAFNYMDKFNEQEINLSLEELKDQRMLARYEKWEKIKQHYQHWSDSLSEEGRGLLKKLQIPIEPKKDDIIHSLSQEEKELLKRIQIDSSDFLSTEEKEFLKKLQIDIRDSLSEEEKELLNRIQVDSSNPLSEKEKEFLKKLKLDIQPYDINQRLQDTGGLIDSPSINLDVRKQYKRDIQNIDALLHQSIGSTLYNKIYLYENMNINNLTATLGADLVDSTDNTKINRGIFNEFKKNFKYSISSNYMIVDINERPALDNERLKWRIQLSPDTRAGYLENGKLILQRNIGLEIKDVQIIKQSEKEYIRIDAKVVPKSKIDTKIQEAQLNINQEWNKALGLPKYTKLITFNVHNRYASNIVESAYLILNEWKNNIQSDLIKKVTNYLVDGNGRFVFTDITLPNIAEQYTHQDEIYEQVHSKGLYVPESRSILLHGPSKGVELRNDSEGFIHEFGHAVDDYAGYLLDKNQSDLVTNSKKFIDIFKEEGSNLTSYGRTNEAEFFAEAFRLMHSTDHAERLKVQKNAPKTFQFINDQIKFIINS
MazEF act = activators of E. coli MazEF toxin-antitoxin RNase, primary screen, biochemical, fluorescence, uHTS; Endoribonuclease toxin MazF (Escherichia coli (strain K12)), P0AE70; FAM/BHQ RNA-DNA oligo cleavage fluorescence, 5 h; activation, % at 20 µM; actives 0.32% (n = 350,000); AID 504720, 2011; in the data active = activation above about 50%
Starred values were filed as active, the others as inactive; u = inconclusive; x = no result shown. Compounds with a hit are over-represented: about 3.6% of the library has one in this group of screens. Cut-off read from the data, not from the text of the source, unless noted: active = inhibition above about 30%; inconclusive = no clear call, values can overlap the other calls; inactive = below that.

SMILES	BoNT A protease	BoNT F protease	Bead autofluor	Anthrax LF inh2	MazEF act
Cn1c(=O)oc2cc(S(=O)(=O)NCCC(=O)N3CC=C(c4ccccc4)CC3)ccc21	0	-3	23639*	-2	6
NC(=O)c1cn(C2CCCCC2)c2ccccc2c1=O	-2	41*	3613	14	6
Cc1ccc2nc(CSc3nnc(-c4ccco4)o3)cc(=O)n2c1	0	-5	5877	-5	8
Cc1cc(NC(=O)CSc2nnc(-c3ccncc3)n2Cc2ccccc2)n(-c2ccccc2)n1	u	u	3521	-5	3
Cc1cc(C(=O)NCc2cccs2)c(C)o1	0	-1	19810*	-3	1
CCOC(=O)c1ccc(N2C(=O)c3n[nH]c(C)c3C2c2ccc(OC)cc2)cc1 (centres undefined)	0	-4	4388	-11	5
CCCc1nc2oc3c(NCCN4CCOCC4)ncnc3c2c2c1CCCC2	0	0	3833	-5	11
CCOc1ccc(C(=O)N(CN2CCCC2=O)c2ccc(C)cc2)cc1	x	x	x	x	-4
O=C(NCCN1CCOCC1)c1ccc2c(c1)N(Cc1ccccc1F)C(=O)CS2	0	0	4012	-1	0
CN1CCN(c2ccc([N+](=O)[O-])c(N/N=C3\CN4CCC3CC4)c2)CC1	-1	-4	20912*	-2	-3
CCN(CC)C1=CC(=O)OC12CCCCC2	u	-1	22472*	-5	1
Fc1cccc(C[n+]2csc3ccccc32)c1	-3	-9	17119*	-3	7
COn1c(SCc2cccc(Cl)c2)nc2ccccc2c1=O	-2	-10	17254*	-2	-1
CCOc1ccc(N2CSC(=S)N(c3ccc(OCC)cc3)C2)cc1	0	u	3691	32*	6
COC(=O)c1ccc(OCC2c3cc(OC)c(OC)cc3CCN2C(=O)c2ccco2)cc1 (centres undefined)	3	4	19776*	-8	-14
COc1ccc(N(CC(=O)NCc2ccc(C)cc2)S(=O)(=O)c2c(C)noc2C)cc1	0	3	5142	-2	9
COc1ccccc1N1CCN(Cc2c(F)cccc2Cl)CC1	-1	-2	21264*	-1	3
COCCn1c(=S)[nH]c2cc(OC)c(OC)cc2c1=O	0	2	5073	-1	0
Cc1cc(C)n(-c2nc3nonc3nc2Nc2cccc(C)c2C)n1	1	17	2716	-1	190*
CCOc1cc(S(=O)(=O)NC2CCCCC2)ccc1F	2	0	22695*	-9	3
O=C1c2ccccc2C(Nc2ccc(S(=O)(=O)N3CCOCC3)cc2)N1c1ccccn1 (centres undefined)	6	-21	4674	-11	2
CCOC(=O)c1cnc(-n2nc(C)cc2C)nc1N(C)C	0	2	22817*	-1	1
CCCc1cc(C(=O)N2CCCC(C(=O)c3cc(C)c(OC)c(C)c3)C2)n(C)n1 (centres undefined)	2	5	5392	-3	-6
CCc1c(C2(O)CCCCC2)[nH]c2ccc(C(F)(F)F)cc12	0	4	3516	-6	5
COC(=O)[C@H](Cc1ccccc1)NC(=O)NCc1ccccc1	x	x	x	x	-1
SMILES	BoNT A protease	BoNT F protease	Bead autofluor	Anthrax LF inh2	MazEF act
CCOC(=O)c1c2c3c(cccc3n(C)c1=O)C(=O)c1ccccc1-2	26	40*	2922	-9	21
CC(=O)Nc1ccc(S(=O)(=O)N2CCN(C(=O)c3cccnc3)CC2)cc1	-1	-4	23558*	-3	5
CCOC(=O)Cn1c(CN2CCN(C(c3ccccc3)c3ccccc3)CC2)nc2c1c(=O)n(C)c(=O)n2C	-1	-2	4602	-11	15
Cc1cc(C(=O)N/N=C/c2ccco2)n[nH]1	0	-3	1988	-2	6
Cc1nc2ccc(NS(=O)(=O)c3cccc([N+](=O)[O-])c3)cc2s1	0	-4	3457	0	-9
COC(=O)C1=NN(c2ccccc2)C2(S1)SC(C(C)=O)=C(C)N2c1ccccc1 (centres undefined)	-1	-9	4177	0	0
Nn1c(SCC(=O)Nc2ccc(N3CCOCC3)cc2)nnc1-c1ccccc1F	-1	-9	2962	-7	0
C[C@H](NC(=O)c1ccco1)C(=O)NNC(=O)COc1cccc(C(F)(F)F)c1	-5	-4	6556	2	-11
CCCCCOC(=O)CCN1C(=O)/C(=C2\SC(=S)N(CCC(=O)OCCCCC)C2=O)SC1=S	40*	21	3092	14	-12
COc1cccc(NC(=O)CCNC(=O)N2CC(=O)Nc3ccccc32)c1	1	6	4398	-4	6
Cc1cccc(C)c1NC(=O)Cn1nnc(-c2ccc(N3CCOCC3)cc2)n1	-2	-3	20925*	-2	-14
O=C(c1cccs1)N1CCN(C2CCCCC2)CC1	u	4	20556*	-4	-4
Cc1ccc(C)c(S(=O)(=O)N2CCN(C(=O)[C@H](C)N3C(=O)C4CC=CCC4C3=O)CC2)c1 (some centres undefined)	-1	2	8922	1	3
CN(C)c1ccc(/C=N/NC(=O)c2ccccc2O)o1	0	-8	1988	0	11
N=c1n(Cc2ccccc2)c2ccccc2n1CC(O)c1ccco1 (centres undefined)	x	x	x	x	12
Cc1nc(-c2ccccc2)cs1	3	4	21622*	-1	-1
CCOc1ccc(Oc2ccc(NS(=O)(=O)c3ccc(CCC(=O)O)cc3)cc2)cc1	0	-1	2892	-4	-3
CCCNC(=O)N[C@@H](Cc1ccccc1)C(=O)OC	u	0	22925*	-4	-7
CCCN(C(=O)CSCc1ccccc1C)c1c(N)n(Cc2ccccc2)c(=O)[nH]c1=O	-3	0	u	-4	2
CCOC(=O)Cc1[nH]nc2c1C(c1cccc(OC)c1OC)C(C#N)=C(N)O2 (centres undefined)	0	15	4690	2	3
COc1ccc(OCC(=O)Nc2ncc3c(n2)CC(C)(C)CC3=O)cc1	u	-4	22939*	-2	2
CCN(CC)C(=O)COc1coc(CN2CCN(c3ccccc3F)CC2)cc1=O	-1	-2	5969	-1	9
O=c1cc(CO)occ1OCc1cccc(F)c1	u	0	19821*	-1	4
COc1ccc(CN(C(=O)Cc2c[nH]c3ccccc23)C(C(=O)NC2CCCCC2)c2ccc(C)o2)cc1 (centres undefined)	-6	-9	27158*	-6	4
CCc1ccc(NC(=O)CCCOc2cc(=O)n(C)c3ccccc23)cc1	0	-2	3765	-4	x
O=C(Nc1nccs1)[C@@H]1CCCN1C(=O)c1cccs1	0	2	4684	-2	4
O=C(Cc1cccs1)N1CCN(C(=O)C2CCCO2)CC1 (centres undefined)	0	-16	11286	0	8
Cc1ccccc1C1C(C#N)=C2N=C(N)c3ccccc3N2C2=C1C(=O)CCC2 (centres undefined)	1	-2	6090	2	-5

Assay outcomes (PubChem)
